ssDAF12 agonist – S. stercoralis DAF-12 nuclear receptor activators, primary screen, cell-based, luminescence, HEK293, GRIP1 co-expression, lit1-tk-luc; Nuclear hormone receptor DAF-12 (Strongyloides stercoralis); HEK293 ssDAF-12/GRIP1 lit1-tk-luc reporter; % of 3 µM dafachronic acid response; activation, % at 6.8 µM; 370,000 tested, 1% active; AID 652126, 2013;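 active = activation above the mean over all tested compounds plus 3 SD, cut at about 0.9% in these data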;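 also: 0% = DMSO-only wells and 100% = 3 µM delta7-dafachronic acid wells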
DAX1 inh-1 – DAX1 (NR0B1) inhibitors, primary screen, cell-based, HEK293, Gal4-DAX1, luciferase luminescence; Nuclear receptor subfamily 0 group B member 1 (Homo sapiens), P51843; HEK293 Gal4-DAX1 luciferase reporter; inhibition, % at 6.75 µM; 340,000 tested, 0.99% active; AID 504766, 2011;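 active = inhibition above the mean over all tested compounds plus 3 SD, cut at about 4.2% in these data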;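 also: 0% = DAX1-transfected cells with DMSO and 100% = empty-vector control cells with DMSO; inhibition shows as a rise in luminescence from relieved DAX1 repression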
Target sequence (P51843 207-470 limits assumed): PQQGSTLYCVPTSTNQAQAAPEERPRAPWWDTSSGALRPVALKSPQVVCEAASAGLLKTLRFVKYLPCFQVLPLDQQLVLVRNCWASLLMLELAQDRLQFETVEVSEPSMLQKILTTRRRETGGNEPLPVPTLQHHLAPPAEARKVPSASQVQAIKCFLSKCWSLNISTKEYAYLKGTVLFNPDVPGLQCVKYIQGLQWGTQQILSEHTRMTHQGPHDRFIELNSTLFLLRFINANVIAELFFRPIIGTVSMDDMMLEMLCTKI
DAX1 inh-2 – DAX1 (NR0B1) inhibitors on StAR promoter, primary screen, cell-based, luminescence, SF-1 (NR5A1), full-length DAX-1 | HEK293T StAR-luciferase reporter, SF-1/DAX-1 repression relief | inhibition, % at 6.8 µM | 370,000 tested, 1.1% active | AID 652010, 2013;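 active = inhibition above the mean over all tested compounds plus 3 SD, cut at about 3.6% in these data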;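 also: 0% = DAX-1 cells with DMSO and 100% = cells lacking DAX-1 with DMSO; higher inhibition means more luminescence from relief of DAX-1 repression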
hcDAF12 agonist – H. contortus DAF-12 nuclear receptor activators, primary screen, cell-based, luminescence, HEK293, lit1-tk-luc reporter; HEK293 hcDAF-12 lit1-tk-luc reporter; 0% DMSO, 100% Δ7-dafachronic acid; activation, % at 6.8 µM; 370,000 tested, 1.4% active;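 active = activation above the mean of all tested compounds plus 3 SD, cut at about 5.5% in these data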;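 also: 100% = response to 3 µM Δ7-dafachronic acid high control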
hgDAF-12 ag – H. glycines DAF-12 receptor agonists, primary screen, cell-based, luminescence, HEK293, GAL4 fusion, UAS-luciferase | HEK293 GAL4-hgDAF12 UAS-luciferase reporter, agonist luminescence; normalized to butyrate control | activation, % at 6.8 µM | 370,000 tested, 1.8% active | AID 687014, 2013;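 active = activation above a cutoff set at the mean of all screened compounds plus 3 SD, cut at about 10% in these data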;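 also: 0% = DMSO wells and 100% = sodium butyrate wells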
DAX1 inh confirm – DAX1 (NR0B1) inhibitors relieving SF-1 repression, confirmation, cell-based, luminescence, HEK293T, full-length DAX-1, SF-1 activated StAR promoter; shares compounds with DAX1 inh-2; HEK293T StAR-promoter luciferase reporter, SF-1/DAX-1 repression; inhibition, % at 6.8 µM; 2,400 tested, 87% active; AID 652134, 2013;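 active = inhibition above the average of every tested compound plus 3 SD, cut at about 3.8% in these data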;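 also: 0% = DAX-1 cells with DMSO and 100% = no DAX-1 control cells with DMSO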
Target sequence (P51843 whole entry, looked up): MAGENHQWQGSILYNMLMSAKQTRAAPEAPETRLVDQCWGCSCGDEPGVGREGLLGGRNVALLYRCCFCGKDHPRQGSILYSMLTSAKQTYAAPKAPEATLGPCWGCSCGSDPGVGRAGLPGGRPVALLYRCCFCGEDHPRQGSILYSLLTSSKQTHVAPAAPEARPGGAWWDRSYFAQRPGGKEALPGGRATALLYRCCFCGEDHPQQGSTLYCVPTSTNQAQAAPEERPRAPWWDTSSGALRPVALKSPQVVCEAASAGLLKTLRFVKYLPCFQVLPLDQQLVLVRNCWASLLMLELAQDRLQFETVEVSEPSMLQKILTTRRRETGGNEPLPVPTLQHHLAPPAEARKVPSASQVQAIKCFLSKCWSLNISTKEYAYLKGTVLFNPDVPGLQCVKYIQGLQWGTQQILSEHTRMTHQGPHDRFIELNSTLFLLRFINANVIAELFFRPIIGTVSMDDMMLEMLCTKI
SF1 AF2mut Luc – StAR reporter signal changes without DAX1, counter-screen for DAX1 inhibitor project, cell-based, luminescence, AF-2 mutant SF-1, transactivation | AID 652136, 2013 | shares compounds with DAX1 inh-2 | 2,400 tested, 78% active | HEK293 StAR-luciferase, SF-1 AF2 mutant | inhibition, % at 6.8 µM;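 active = inhibition above the mean of all tested compounds plus 3 SD, cut at about 3% in these data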;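 also: 0% = DAX-1 transfected cells with DMSO and 100% = cells without DAX-1 with DMSO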
LXRb hcDAF ctr – LXR agonists, Gal4 luciferase reporter, confirmation, counter-screen for hcDAF-12 agonist project, cell-based, luminescence, HEK293, H. contortus campaign; shares compounds with hcDAF12 agonist; HEK293 Gal4-LXR tk-luc reporter, 24 h; normalized: DMSO 0%, positive control 100%; activation, % at 6.8 µM; 3,400 tested, under 10 active;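 active = mean percent activation of the reporter above a cutoff set as the average over tested compounds plus their standard deviation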
hcDAF12 conf – H. contortus DAF-12 receptor agonists, confirmation, cell-based, luminescence, HEK293, lit1-tk-luc, triplicate. shares compounds with hcDAF12 agonist. HEK293 hcDAF-12 lit1-tk-luc reporter; % of Δ7-dafachronic acid response. AID 743032, 2013. activation, % at 6.8 µM. 3,400 tested, 61% active;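 active = mean activation across triplicate tests above the threshold derived from the earlier primary screen, cut at about 5.5% in these data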;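 also: 0% = DMSO only wells and 100% = 3 µM Δ7-dafachronic acid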
hgDAF12 conf – H. glycines DAF-12 receptor agonists, confirmation, cell-based, luminescence, HEK293, GAL4-LBD fusion; 3,300 tested, 80% active; activation, % at 6.8 µM; AID 743050, 2013; shares compounds with hgDAF-12 ag; HEK293 GAL4-hgDAF12 luciferase reporter, agonist mode; percent of butyrate response;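 active = mean activation over triplicate wells above the hit cutoff derived from the earlier primary screen, cut at about 11% in these data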;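 also: 0% = DMSO low control and 100% = 2 mM sodium butyrate high control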
LXR ag 2 – LXR agonists, Gal4 luciferase reporter, confirmation, counter-screen for hgDAF-12 agonist project, cell-based, luminescence, HEK293, H. glycines campaign; shares compounds with hgDAF-12 ag; 24 h; activation, % at 6.8 µM; 3,300 tested, under 10 active; AID 743051, 2013;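 active = mean activation of the triplicate above a set limit carried over from the primary screen, none filed active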
Numbers without * were called inactive; · = not tested or not shown. Shown are actives, neighbours in structure and some others; about 4.1% of the full set was active somewhere.

SMILES | ssDAF12 agonist | DAX1 inh-1 | DAX1 inh-2 | hcDAF12 agonist | hgDAF-12 ag | DAX1 inh confirm | SF1 AF2mut Luc | LXRb hcDAF ctr | hcDAF12 conf | hgDAF12 conf | LXR ag 2
COc1ccc(-n2c(SCC(=O)NNC(=S)Nc3ccccc3)nc3ccccc3c2=O)cc1 | -1 | · | -2 | 0 | 0 | · | · | · | · | · | ·
Cc1ccc(NC(=S)NC(=O)C2CCCC2)c(Br)c1 | 0 | 1 | 9.3* | 6.3* | 15* | 9.5* | 4.7* | · | · | 21* | 1
C/C(=N/NC(=O)c1ccoc1C)c1cccc(NC(=O)C(F)(F)F)c1 | 1 | 2 | 6.0* | 3 | 15* | 6.3* | 2 | · | · | 6 | 0
CC(=O)N1CCN(C(=O)c2ccc(CNC(=O)c3cccc(Br)c3)cc2)CC1 | -1 | · | 0 | -2 | -2 | · | · | · | · | · | ·
COc1ccc(/C=C2\SC(=O)N(CCNC(=O)C3CC4C=CC3C4)C2=O)cc1 (stereo unspecified) | 0 | 3 | 5.5* | 3 | 21* | 8.6* | 4.3* | · | · | 23* | 1
COc1ccc(C(=O)c2oc3ccc(OC)cc3c2N)cc1 | -1 | 3 | 6.1* | 3 | 21* | 12* | 5.8* | · | · | 15* | 1
O=C(Nc1ccccc1Cl)c1ccc2c(=O)n3c(nc2c1)CCC3 | 0 | 0 | 12* | 3 | 15* | 8.8* | 5.0* | · | · | 14* | 1
CC1CC(C)CN(C(=O)CSc2ncnc3sccc23)C1 (stereo unspecified) | -1 | 0 | 0 | 0 | 0 | · | · | · | · | · | ·
CCCCCCCCN1C(=O)[C@@H](CC(=O)NCCCCc2ccccc2)C[C@@]2(C(=O)OC)C1=C[C@H](C1CCCC1)O[C@@H]2C | 0 | · | 0 | 0 | 2 | · | · | · | · | · | ·
COc1ccccc1CNC(=O)C1CCC(CNS(=O)(=O)c2cccs2)CC1 (stereo unspecified) | -2 | -1 | 0 | 0 | -2 | · | · | · | · | · | ·
CCOC(=O)c1ccc(Nc2ccc(C(C)=O)cc2)cc1 | 1.3* | · | 9.0* | 7.7* | 21* | 7.0* | 5.7* | 1 | 10* | 19* | 1
Cc1cc(C)n2nc(C(=O)N(C)c3c(N)n(Cc4ccccc4)c(=O)[nH]c3=O)nc2n1 | 0 | 2 | 0 | 0 | -1 | · | · | · | · | · | ·
NNC(=O)c1cccc(COc2ccc3c(c2)CCC3)c1 | 1 | -5 | 4.9* | 5 | 22* | 15* | 5.1* | · | · | 22* | 1
COCCN1C(=O)C2=C(C1=O)C1N(C)c3ccccc3[C@@]13C[C@@H](CO)N(C(=O)CCC(=O)OC)C3=N2 (stereo partly specified) | -1 | · | 0 | 1 | -1 | · | · | · | · | · | ·
CCN(CC)S(=O)(=O)c1cccc(-c2nc3n(n2)Cc2ccccc2-3)c1 | -2 | 0 | 1 | 0 | 3 | · | · | · | · | · | ·
O=C1Nc2ccccc2N(C(=O)c2ccc3ccccc3c2)C1c1nc2ccccc2[nH]1 (stereo unspecified) | 1.8* | · | 13* | 6.7* | 27* | 3 | 2.9* | 0 | 1 | 10 | 0
O=C(Nc1cccnc1Cl)c1ccc2c(Cl)c3c(nc2c1)CCC3 | 0 | 2 | 5.0* | 6 | 17* | 16* | 6.1* | · | · | 20* | 1
O=C(CSc1nnc(SCc2cccc3ccccc23)s1)c1ccc(F)cc1 | -1 | · | 1 | 0 | 2 | · | · | · | · | · | ·
COC(C(=O)N1CCC(CCC(=O)Nc2ccccc2)CC1)c1ccccc1 (stereo unspecified) | 0 | -1 | 0 | 4 | 8 | · | · | · | · | · | ·
Cc1ccccc1-c1ccc2c(c1)[C@@H]1C[C@H](N(C)CC3CCCCC3)[C@H]([C@H](C)O)CN1CC2 | 0 | · | 0 | 0 | 4 | · | · | · | · | · | ·
COc1ccc(-c2nn(-c3ccccc3)cc2C2CC(c3cccs3)=NN2C(=O)CCC(=O)O)cc1 (stereo unspecified) | 0 | -1 | 0 | 1 | -1 | · | · | · | · | · | ·
Cc1cccc(-n2ncc3c(NC(C)C)ncnc32)c1 | 0 | 1 | 6.6* | 1 | 17* | 11* | 8.2* | · | · | 18* | 1
COc1cc(-c2cc3nc(NCc4cccs4)ccn3n2)cc(OC)c1OC | -2 | · | -1 | -3 | -3 | · | · | · | · | · | ·
COc1ccc2cc3cc(C(=O)NC4CC4)sc3nc2c1 | 0 | -2 | 15* | 18* | 24* | 14* | 4.2* | 2 | 8.7* | 16* | 1
CC(C)C(=O)N1CC[C@H]2[C@H](CCCN2Cc2ccc(F)cc2)C1 | -1 | · | 0 | -4 | 2 | · | · | · | · | · | ·
Cc1nc(-c2nc(C(=O)NNS(C)(=O)=O)cs2)cs1 | -2 | -1 | 0 | -1 | -1 | · | · | · | · | · | ·
COc1ccccc1CC(=O)NC1CCCc2ccccc21 (stereo unspecified) | -1 | 1 | 0 | -1 | 1 | · | · | · | · | · | ·
O=C(Nc1ccc2c(c1)CCC2)c1ccccc1 | 0 | 0 | 5.6* | 6.0* | 17* | 15* | 6.5* | · | · | 19* | 1
